# Only some compounds are listed: those with a hit (about 8% of all), similar ones and a draw of the others.
# SARS PLpro yeast: blocks SARS-CoV papain-like protease in a yeast assay; S. cerevisiae expressing SARS-CoV PLpro, growth rescue; Potency, µM (doses to about 32.9 µM), inactives show top-dose activity, positive = growth rescue, hits mostly activators; hit rate 0.19% among 330,000; calls by dose curve; note: potency is the fitted concentration of half-maximal effect; 0% is about no effect; nearly all actives have a fitted effect of over 55% in size
# FMDV inh: foot and mouth disease virus antiviral activity. Potency, µM (top dose mostly 57.9 µM), without a hit: at the highest dose activity change, negative = inhibition, hits mostly inhibitors. FMDV antiviral cell-based qHTS. hit rate 1.2% among 410,000; calls by dose curve; tested in HEK293T cells; note: read-out not given here; potency is the fitted concentration of half-maximal effect; % is set by controls: 0 for no effect and ±100 for the full control effect; nearly all actives have a fitted effect of over 45% in size
# HCV inh: blocks hepatitis C virus | hit rate 3.4% among 340,000 | Potency, µM (series often up to 41.8 µM), for inactives: at the highest dose activity change, negative = inhibition, actives largely listed as inhibitors | Huh7.5.1 HCVcc-Cre infection, luciferase reporter, 44 h; active = well fitted inhibition curve with a large enough effect; inconclusive = small, poorly fitted or top-dose-only effect, or another doubt; inactive = no such curve, though single readings can be large or run the other way; note: potency is the fitted concentration of half-maximal effect; % is set by controls: 0 for no effect and ±100 for the full control effect
#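 Whole-lifecycle infectious HCVcc-Cre system; cells 1,000/well, compound then virus (~0.5 moi) added 4 h after plating, 44 h culture. Luciferase read 15 sec following 15 min substrate incubation, room temp.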
# Lassa entry inh: Lassa virus entry inhibition; Lassa virus pseudotype entry inhibition, cell reporter; Potency, µM (doses to about 37.9 µM), without a hit: top-dose activity change, negative = inhibition, hits mostly inhibitors; hit rate 1.2% among 300,000; AID 540256; calls by dose curve; tested in HEK293 cells; note: potency is the fitted concentration of half-maximal effect; % is set by controls: 0 for no effect and ±100 for the full control effect; nearly all actives have a fitted effect of over 50% in size
# Marburg entry inh: blocks Marburg virus binding to or entry into cells; hit rate 1.8% among 300,000; AID 540276; Marburg virus pseudotyped entry inhibition, cell reporter; Potency, µM (titrated, usually from 37.8 µM), without a hit: top-dose activity change, negative = inhibition, hits mostly inhibitors; calls by dose curve; tested in HEK293 cells; note: potency is the fitted concentration of half-maximal effect; % is set by controls: 0 for no effect and ±100 for the full control effect
# HCMV inh: blocks human cytomegalovirus replication; HFF cells, HCMV-luciferase reporter, 72 h; stronger effect = lower value; activity change, negative = inhibition, % at 57.5 µM; hit rate 4.5% among 410,000; in the data active = activity change below about -60%; inconclusive = no clear call, values can overlap the other calls; inactive = above about -39%; note: % is set by controls: 0 for no effect and ±100 for the full control effect
#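 Two-dose cell screen: HFF monolayers treated with compounds and infected with luciferase-expressing HCMV at 1 PFU/cell, 72 h at 37C, then lysed for luciferase measurement.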
# Starred values were filed as active, the others as inactive; ? = inconclusive; nt = not tested or not shown; ! = a repeat was not active; [ ] = dose if it differs, or a comment.
SMILES,SARS PLpro yeast,FMDV inh,HCV inh,Lassa entry inh,Marburg entry inh,HCMV inh
CCCCC[C@@H](/C=C/C1C(=O)C=C[C@H]1C/C=C\CCCC(=O)OC)OC(C)=O (some centres undefined),nt,28µM*,-9%[8.37 µM],nt,nt,2
Cc1ccccc1OCC(O)Cn1c(=N)n(CCN2CCOCC2)c2ccccc21 (centres undefined),4%,?,?,-28%,?,?
CC(C)CN(CCNC(=O)CCN1N=C(c2ccccc2)CCC1=O)CC(C)C,nt,-6%,nt,?,nt,-24
COc1ccc(CCNc2nc3cc(OC)c(OC)cc3c3nc(-c4cccnc4)nn23)cc1OC,nt,-18%,nt,nt,-4%[46.1 µM],-11
O=C(O)CN1C2=NCCCN2c2ccccc21,1%,0%,10%,-3%,3%[46.1 µM],-24
CCCCCCC[n+]1ccc(-c2cc[n+](CCCCCCC)cc2)cc1,-29%,-7%,?,-27%,?,-101*
COc1cc(C=NNc2ncnc3c2cnn3-c2ccccc2)ccc1O,nt,nt,nt,16µM*,nt,nt
C/C(=N\Nc1nc(N2CCCCC2)nc(N2CCOCC2)n1)c1ccccc1O,-1%,?,?,7.1µM*,1.8µM*,?
COc1cc(C(=O)NCCCc2nc3ccccc3n2CC(C)C)cc(OC)c1OC,nt,-7%,nt,-8%[46.1 µM],1%[46.1 µM],8
Cn1c(NC[C@@H](O)c2ccccc2)nc2c1c(=O)n(Cc1ccc(Cl)cc1)c(=O)n2C,nt,nt,nt,nt,-7%,nt
NC(=O)c1cc(-c2ccccc2)nc(N2CCOCC2)n1,-1%,0%,5µM*,-11%,?,-5
O=C(CSc1nncc2ccccc12)N1CCCCC1,0%,-6%,-6%,16%[46.1 µM],1%[46.1 µM],-64*
CCC1CN2CCc3cc(OC)c(OC)cc3C2CC1CC1NCCc2cc(OC)c(OC)cc21 (centres undefined),nt,0%,nt,nt,nt,nt
Cc1ccc(-c2n[nH]c(=S)n2/N=C/c2ccc(C)s2)cc1,-2%,-6%,0%,1.3µM*,-10%,14
COc1cccc(C2=NC(C)(CC(=O)NCc3cccc(O)c3)ON2C)c1 (centres undefined),nt,nt,nt,nt,nt,1
CCCOc1ccc(C(=O)Nc2cccc(NC(=O)c3ccc(Cl)cc3Cl)c2)cc1,nt,-10%,nt,-23%[46.1 µM],nt,-91*
Cc1cc(=O)c(C(=O)O)nn1-c1ccc(Cl)cc1,2%,-23%,16%,nt,nt,-5
CN(C)S(=O)(=O)c1cccc(NC(=O)C(c2ccccc2)c2ccccc2)c1,1%,5%,10%,nt,?,-17
CCN1CCN(c2cc(C)c3cc(NC(=S)NCCCN4CCc5ccccc5C4)ccc3n2)CC1,3%,1%,8.9µM*,-24%,13µM*,?
Cc1cnc(-n2ncc(C(=O)NCCN3CCOCC3)c2C2CC2)nc1-c1cccs1,nt,5%,nt,nt,nt,nt
COc1ccccc1OCC(=O)NNC(=O)C1CCN(c2ncnc3sc(C)c(C)c23)CC1,-11%,18µM*,11µM*,nt,nt,-29
CCc1cc(C(=O)N2CCCC(C(=O)c3ccc(Oc4ccccc4)cc3)C2)n(C)n1 (centres undefined),-4%,?,?,-19%[46.1 µM],11µM*,?
O=S(=O)(c1ccccc1)c1nnn2c1nc(Nc1ccccc1)c1cc(Cl)ccc12,nt,0%,nt,nt,8%[46.1 µM],16
Cc1ccc2cc(C#N)c(N3CCN(C(=O)c4cccs4)CC3)nc2c1,-2%,32µM*,?,?,?,25
CCN(CC)S(=O)(=O)c1ccc(C)c(NC(=O)CNCc2ccccc2OC)c1,0%,?,?,?,4.5µM*,-24
SMILES,SARS PLpro yeast,FMDV inh,HCV inh,Lassa entry inh,Marburg entry inh,HCMV inh
CN(C)c1cc[n+](CC(=O)Nc2ccc([N+](=O)[O-])cc2Cl)cc1,-4%,-16%,14%,-2%,-15%,-32
CN(C)CCC(=O)N1c2ccccc2Sc2ccc(Cl)cc21,1%,-9%,6.3µM*,0%,?,?
CN1CCN(C2CCN(Cc3ccc(O)c4ncccc34)CC2)CC1,?,0%,nt,nt,nt,-16
Cc1cccc(/C=C2/Sc3ccc(C(=O)N4CCOCC4)cc3NC2=O)c1,-1%,-1%,-25%,nt,nt,-75*
COc1ccc(C(=O)Nc2ccc(OCC(F)(F)C(F)F)c(C(F)(F)F)c2)cc1OC,-19%,?,11µM*,18µM*,?,-99*
COc1ccc(OC)c(Nc2nc(N(C)c3ccccc3)nc(N)c2[N+](=O)[O-])c1,0%,-28%,5µM*,nt,nt,38
CC(NC(=O)OCc1ccccc1)C(=O)Oc1cc2oc(=O)cc(-c3ccccc3)c2cc1Cl (centres undefined),29%,-18%,25%,7%,-13%,-94*
c1ccc(Cn2nnc3c(N4CCN(Cc5ccc6c(c5)OCO6)CC4)ncnc32)cc1,-3%,?,7.1µM*,-14%,?,-22
Cc1ccc(/C=N/NC(=O)c2cc(-c3ccccc3)nc3ccccc23)o1,nt,-8%,-17%,-21%[46.1 µM],-26%[46.1 µM],-33
O=C(c1ccc(CSc2nc3ccncc3[nH]2)cc1)N1CCN(c2cccc(Cl)c2)CC1,-6%,?,7.9µM*,26µM*,?,-90*
O=C(N[C@@H](Cc1ccccc1)C(=O)CCl)OCc1ccccc1,nt,32µM*,?,3.3µM*,16µM*,-90*
COC(=O)c1cc(NC(=O)c2cc(-c3ccc(OC)cc3)oc2C(F)(F)F)ccc1N1CCOCC1,-1%,-25%,7.1µM*,nt,nt,-25
CCN(Cc1ccncc1)Cc1nc(CC2CC2)no1,0%,-17%,15%,?,1%[46.1 µM],-60*
CSc1ccccc1NC(=O)c1ccc(CN2CCOCC2)cc1,0%,12%,6%,14%[46.1 µM],?,18
OCCN1CCN(c2ncnc3scc(-c4ccc(F)cc4)c23)CC1,-1%,-10%,1%,nt,nt,-31
COc1ccc(-c2nc3ccccc3n2Cc2ccc(C(C)C)cc2)cc1,nt,-30%,nt,0%[46.1 µM],?,-73*
COc1ccc(CNCCC(c2ccc(F)cc2)c2ccc(OC)cc2)cc1 (centres undefined),27%,-10%,?,13µM*,11µM*,-22
CSc1nc(N(C)NC(=O)c2ccc(F)cc2)c2ccccc2n1,-1%,-5%,?,?,1.3µM*,-30
COc1ccccc1N1CCN(C(=O)Cn2c(=O)nc(-c3ccccc3)c3cc(Cl)ccc32)CC1,nt,24%,nt,-17%[46.1 µM],nt,-6
CCCCN(Cc1ccccc1)C(=O)c1oc(=O)c2ccccc2c1-c1ccc(C)cc1,nt,0%,nt,-11%[46.1 µM],?,-39
Cc1nc2ccc(NC(=O)c3cccc(S(=O)(=O)N(C)c4ccccc4)c3)cc2s1,4%,25µM*,10µM*,?,18µM*,nt

# From PubChem BioAssay
